Hits are enriched below; roughly 6.1% of the tested compounds scored in any of these assays.
HepG2 tox: kills HepG2 cells in TGF-b inhibitor counter-screen; AID 588856; Potency, µM (doses to about 46.1 µM), for the others: at the top dose activity change, negative = cytotoxicity, most hits filed as cytotoxic; hit rate 0.76% among 410,000; HepG2 CAGA-GFP viability, ATP luminescence, 18 h
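HepG2 CAGA-GFP cells (1000/well, DMEM with 1% FBS) received compound, then TGF-beta at 500 pg/mL final, and were incubated 18 hours at 37 degrees C. Viability was read by CellTiter-Glo luminescence. Media-only wells were set as complete cell-killing and DMSO as no toxicity.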
ATXN2 expr inh: inhibitors of ATXN2 expression. hit rate 0.72% among 360,000. HEK-293 ATXN2-luciferase reporter, luminescence, 24 h. AID 1745845. Potency, µM (series often up to 57 µM), without a hit: at the highest dose activity change, negative = inhibition, actives largely listed as inhibitors; further: on the % scale 0 is the no-effect control and ±100 the full control effect; nearly all actives have a fitted effect of over 55% in size
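ATXN2-luciferase reporter cells (luciferase flanked by upstream and downstream ATXN2 gene portions) were treated 24 h at 37 °C with compounds at up to 57 uM. SteadyGlo luminescence gave expression; GF-AFC fluorescence gave viability.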
S2 tox: viability counter-screen for ATXN expression inhibitors | S2 cells (HEK-293 line with an ATXN2-luciferase reporter) viability, CellTiter-Fluor protease fluorescence, 24 h | hit rate 0.49% among 400,000 | Potency, µM (highest dose often 56.7 µM), most hits filed as cytotoxic; further: nearly all actives have a fitted effect of over 40% in size
TGFb inhibitor: TGF-b pathway inhibition | HepG2 CAGA-GFP TGF-b/SMAD3 reporter, GFP fluorescence, 18 h; TGF-beta stimulated, 500 pg/mL final | Potency, µM (series often up to 46.1 µM), for the others: top-dose activity, negative = inhibition, hits mostly inhibitors | hit rate 1.2% among 410,000 | AID 588855; further: on the % scale 0 is the no-effect control and ±100 the full control effect; nearly all actives have a fitted effect of over 65% in size
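Inhibition was scored as loss of TGF-beta-induced (500 pg/mL final, 18 hours, 37 degrees C) GFP in HEPG2 cells carrying a CAGA-GFP reporter, in DMEM with 1% FBS. Well GFP was summed per cell; Activity was normalised to unstimulated and stimulated DMSO wells, then concentration-response fitting.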
RORgamma inh: ROR gamma (mouse) transcription inhibition; P51450; Drosophila S2 Gal4-RORgamma UAS-luciferase reporter, 20 h; Potency, µM (series often up to 53.6 µM), for the others: top-dose activity change, negative = inhibition, most hits filed as inhibitors; hit rate 5.4% among 310,000; AID 2551; further: on the % scale 0 is the no-effect control and ±100 the full control effect; nearly all actives have a fitted effect of over 60% in size
Target sequence (P51450 whole entry, looked up, the tested form may be a part): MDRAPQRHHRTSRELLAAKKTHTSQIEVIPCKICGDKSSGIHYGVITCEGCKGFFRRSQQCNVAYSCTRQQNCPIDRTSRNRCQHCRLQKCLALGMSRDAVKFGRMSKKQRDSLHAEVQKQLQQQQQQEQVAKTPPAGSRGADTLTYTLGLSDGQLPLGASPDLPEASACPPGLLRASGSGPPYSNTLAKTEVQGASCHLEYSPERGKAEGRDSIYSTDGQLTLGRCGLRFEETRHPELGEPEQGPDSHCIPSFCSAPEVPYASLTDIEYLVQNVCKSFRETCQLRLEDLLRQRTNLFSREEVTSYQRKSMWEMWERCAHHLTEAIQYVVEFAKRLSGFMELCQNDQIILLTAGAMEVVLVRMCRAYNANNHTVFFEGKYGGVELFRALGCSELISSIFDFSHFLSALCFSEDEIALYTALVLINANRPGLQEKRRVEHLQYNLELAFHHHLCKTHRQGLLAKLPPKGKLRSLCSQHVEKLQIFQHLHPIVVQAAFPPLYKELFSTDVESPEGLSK
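Drosophila Schneider cells stably carrying a metallothionein-driven Gal4 DBD–ROR gamma fusion and a UAS-Photinus luciferase reporter were exposed to compound for 1 hr, then induced with copper sulfate (700 uM final) for 20 hr at ambient temperature before luminescence reading.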
Gal4-VP16 FLuc: inhibits Gal4-VP16 luciferase reporter, ROR gamma counter-screen; hit rate 3.5% among 310,000; Potency, µM (titrated, usually from 53.6 µM), inactives show at the highest dose activity, negative = inhibition, actives largely listed as inhibitors; Drosophila S2 Gal4-VP16 UAS-luciferase, luminescence, 20 h;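 further: Gal4-VP16 expression switched on by copper sulfate through the metallothionein promoter; on the % scale 0 is the no-effect control and ±100 the full control effect; nearly all actives have a fitted effect of over 50% in size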
* = called active by the depositor; ! = not confirmed by another sample; [ ] = remark or other dose. The call rests on the fitted dose curve; in most records, active means well fitted curve in the direction sought with a large enough effect; inconclusive means small, poorly fitted or top-dose-only effect, or another doubt; inactive means no such curve, though single readings can be large; an effect the other way counts as inactive or inconclusive. Potency means the concentration at half of the fitted maximal effect.

CCC(=O)Oc1ccc2c(c1)CC[C@@H]1[C@@H]2CC[C@@]2(C)[C@H]1C[C@@H](OC(=O)CC)[C@@H]2OC(=O)CC was read as ATXN2 expr inh -11% and S2 tox inactive.
`O=C(N/N=C/c1ccc(Br)s1)c1ccco1` gave HepG2 tox -26%, ATXN2 expr inh 27%, S2 tox inactive, TGFb inhibitor 3%, RORgamma inh 6.3µM* and Gal4-VP16 FLuc 10µM*.
CC(C)Oc1ccc(C(CCNCc2ccc(O)cc2)c2ccccc2)cc1 (configuration not stated) was read as HepG2 tox -92%, ATXN2 expr inh inconclusive, TGFb inhibitor 14µM*, RORgamma inh inconclusive and Gal4-VP16 FLuc -3%.
For COC(=O)c1cccc(C(=O)N2CCc3c(cnc(C)c3CNC(=O)c3ccsc3)C2)c1 the results were S2 tox inactive.
For CCC1CN(CCNC(=O)c2cscn2)Cc2cc(OC)ccc2O1 (configuration not stated) the results were S2 tox inactive.
For CC(/C=C/c1ccc(N(C)C)cc1)=N\N=C(/N)SC1CC(=O)N(c2ccc(C(=O)O)cc2)C1=O (configuration not stated) the results were HepG2 tox -8%, ATXN2 expr inh 0%, S2 tox inactive, TGFb inhibitor 0%, RORgamma inh 0.79µM* and Gal4-VP16 FLuc 2.2µM*.
`O=C(Nc1nc(-c2ccccc2)cs1)c1ccccc1NS(=O)(=O)c1ccc(F)cc1` gave HepG2 tox -84%, ATXN2 expr inh inconclusive, S2 tox inactive, TGFb inhibitor inconclusive, RORgamma inh inconclusive and Gal4-VP16 FLuc 5.6µM*.
For CCCCC/C=C\C/C=C\CCCCCCCC(=O)NC(C)C(=O)O (configuration not stated) the results were RORgamma inh -16% and Gal4-VP16 FLuc -8%.
`C=CCNc1nc(NC2CCN(C)CC2)c2cc(OC)c(OC)cc2n1` gave HepG2 tox -49% and TGFb inhibitor inconclusive.
Screening CC(OC(=O)c1cccs1)C(=O)NC1CCCCC1C (configuration not stated) returned HepG2 tox -1%, ATXN2 expr inh -16%, S2 tox inactive and TGFb inhibitor -16%.
`CC[N+]1(CC(=O)c2cccs2)CCCCC1` gave HepG2 tox -28% and TGFb inhibitor -9%.
`Cc1cn([C@@H]2O[C@H](CO)[C@@H](O)[C@H]2F)c(=O)[nH]c1=O` gave ATXN2 expr inh 8% and S2 tox inactive.
Cc1cccc(Nc2nc(-c3ccccn3)cs2)n1 was read as HepG2 tox -35%, ATXN2 expr inh inconclusive, S2 tox inconclusive, TGFb inhibitor inconclusive, RORgamma inh 1.6µM* and Gal4-VP16 FLuc 2.5µM*.
For C/C(CC(=O)Nc1ccc(Cl)cc1Cl)=N\NC(N)=S the results were HepG2 tox -26%, ATXN2 expr inh 5%, S2 tox inactive, TGFb inhibitor inconclusive, RORgamma inh 21% and Gal4-VP16 FLuc -7%.
For Cc1cccc(NC(=S)N/N=C/C(C)c2ccccc2)c1C (configuration not stated) the results were HepG2 tox -2%, ATXN2 expr inh 7%, S2 tox inactive, TGFb inhibitor 1%, RORgamma inh 1.3µM* and Gal4-VP16 FLuc 7.9µM*.
`Oc1ccc(Br)cc1C=Nc1ccc(Cl)cc1` gave HepG2 tox -32%, ATXN2 expr inh 4%, S2 tox inactive, TGFb inhibitor 0%, RORgamma inh -38% and Gal4-VP16 FLuc 4%.
For COc1ccc(NC(=O)CN(c2ccc(C)cc2)S(=O)(=O)c2c(C)nn(C)c2C)cc1 the results were HepG2 tox 4%, ATXN2 expr inh 5%, S2 tox inactive, TGFb inhibitor 9%, RORgamma inh 14% and Gal4-VP16 FLuc -5%.
Screening O=C1c2ccccc2NC(c2ccc3c(c2)OCO3)N1Cc1ccco1 (configuration not stated) returned HepG2 tox -17% and TGFb inhibitor -6%.
COc1ccc(NC(=S)N/C(=N/S(=O)(=O)c2ccc(C)cc2)c2ccccc2)cc1 was read as HepG2 tox -25%, ATXN2 expr inh 49%, S2 tox inactive, TGFb inhibitor 7%, RORgamma inh -89% and Gal4-VP16 FLuc -26%.
`COc1ccc(N2CCC(CNC(=S)Nc3c(C)cc(C)cc3C)C2)cc1` (configuration not stated) gave HepG2 tox -13%, S2 tox inconclusive, TGFb inhibitor inconclusive, RORgamma inh 1.4µM* and Gal4-VP16 FLuc 7.1µM*.
`CCCCOc1ccc(-c2c(C(=O)Nc3ccccc3)c(C)[nH]c(=S)c2C#N)cc1` gave HepG2 tox 3%, ATXN2 expr inh 3%, S2 tox inactive, TGFb inhibitor -1%, RORgamma inh -2% and Gal4-VP16 FLuc 3%.
`Cc1c(Cl)c(-c2n[nH]c(=S)n2CC(C)C)nn1C` gave HepG2 tox 4%, ATXN2 expr inh 4%, S2 tox inactive, TGFb inhibitor 35%, RORgamma inh 13µM* and Gal4-VP16 FLuc inconclusive.
`Fc1ccc2c(c1)C(c1ccncc1)=NNC(c1ccccc1)=N2` gave HepG2 tox 5%, ATXN2 expr inh 4%, S2 tox inactive, TGFb inhibitor 27%, RORgamma inh 10µM* and Gal4-VP16 FLuc inconclusive.
For COc1cccc(N2CCN(C(=S)Nc3ccc(C)cc3C)CC2)c1 the results were HepG2 tox 18%, S2 tox inactive, TGFb inhibitor 20%, RORgamma inh 5.6µM* and Gal4-VP16 FLuc -17%.
CCN(CC)C(=O)c1sc(NC(=O)Cc2ccccc2)c(C#N)c1C was read as HepG2 tox -5%, ATXN2 expr inh 3%, S2 tox inactive, TGFb inhibitor -7%, RORgamma inh 6.3µM* and Gal4-VP16 FLuc 2%.
For Cc1oc(-c2ccccc2)nc1CCC(=O)c1ccc(CC2SC(=O)NC2=O)cc1 (configuration not stated) the results were ATXN2 expr inh 3% and S2 tox inactive.
For CC1CCN(C2=C(NS(=O)(=O)c3ccccc3)C(=O)c3ccccc3C2=O)CC1 the results were HepG2 tox -39%, ATXN2 expr inh -7%, S2 tox inconclusive, TGFb inhibitor inconclusive, RORgamma inh -3% and Gal4-VP16 FLuc 5%.
NC[C@H]1O[C@H](O[C@H]2[C@H](O)[C@@H](O[C@H]3O[C@H](CO)[C@@H](O)[C@H](N)[C@H]3O)[C@H](N)C[C@@H]2N)[C@H](N)[C@@H](O)[C@@H]1O was read as ATXN2 expr inh 9%[25.6 µM] and S2 tox inactive.

Bioassay records as filed in PubChem BioAssay.
